This is part of a sample that, as a whole, favours compounds with a hit. Of some 79,000 tested, about 15% had one in any assay. The source made the active and inactive calls. No stated cut-off is given here; in the data, active means growth inhibition above about 70%; inactive means the rest.
Tests used:
[1] = NCI Yeast Anticancer Drug Screen. Data for the rad50 strain (AID 155);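 further: 0% = growth of vehicle-only cultures of the same strain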; details: S. cerevisiae rad50 strain growth inhibition, active compounds read high; at 50.0 µM unless noted
Outline: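 Growth of the mutant yeast was measured after compound exposure and referenced to vehicle-treated cultures.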

[2] = NCI Yeast Anticancer Drug Screen. Data for the mec2-1 strain (AID 157); details: S. cerevisiae mec2-1 strain, active compounds read high; at 50.0 µM unless noted
Outline: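 Vehicle-treated cultures served as reference for growth inhibition of compound-exposed mec2-1 yeast.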

[3] = NCI Yeast Anticancer Drug Screen. Data for the sgs1 mgt1 strain (AID 161);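 further: 0% = growth of cultures given vehicle only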; details: S. cerevisiae sgs1 mgt1 strain, active compounds read high; at 50.0 µM unless noted
Outline: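 Read-out: growth inhibition vs vehicle controls. Cells: mutant yeast strain deficient in DNA damage repair.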

[4] = NCI Yeast Anticancer Drug Screen. Data for the cln2 rad14 strain (AID 165);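 further: 0% = growth equal to vehicle treated cultures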; details: S. cerevisiae cln2 rad14 strain, active compounds read high; at 50.0 µM unless noted
Outline: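 Each compound was tested on cln2 rad14 yeast. Inhibition of growth was calculated against vehicle-exposed controls.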

[5] = NCI Yeast Anticancer Drug Screen. Data for the bub3 strain (AID 167); details: S. cerevisiae bub3 mutant strain, active compounds read high; at 50.0 µM unless noted
Outline: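 Whole-cell yeast assay. The mutant strain was incubated with compounds, and growth inhibition was determined by comparison with vehicle-treated cells.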

[6] = NCI Yeast Anticancer Drug Screen. Data for the mlh1 rad18 strain (AID 175); details: S. cerevisiae mlh1 rad18 strain growth inhibition, active compounds read high; at 50.0 µM unless noted
Outline: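 Vehicle-treated cultures served as the reference for growth inhibition in a yeast strain carrying DNA damage repair alterations exposed to each compound.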

Measured: growth inhibition

COc1cccc2c1OC1(N3CCOCC3)CCCCC1C2C[N+](=O)[O-] (stereo not given)
inactive: [1] 6.8% | [2] -14% | [3] 12.3% | [4] 3.35% | [5] -7.9% | [6] -11.1%

CC[N+](CC)(CC)CCOC(=O)c1cc(OC)c(OC)c(OC)c1
inactive: [1] -16.4% | [2] -20.4% | [3] -2.35% | [4] 15.4% | [5] 4.1% | [6] -0.6%

COc1cc2c3c([nH]c2c(OC)c1OC)CCN(Cc1ccccc1)C3
inactive: [1] -27.7% | [2] -15.1% | [3] -10.2% | [4] 6.1% | [5] -0.7% | [6] 10.8%

CCOC(=O)CN1C(=O)/C(=C2\SC(=S)N(CC(=O)OCC)C2=O)SC1=S
inactive: [1] 19.1% | [2] 9.95% | [3] 16.1% | [4] 7.7% | [5] -3.9% | [6] 9.4%

COc1ccc2[nH]c3cc4c(=O)c5cc(OC)ccc5[nH]c4cc3c(=O)c2c1
inactive: [1] -31.6% | [2] -15.8% | [3] -6.2% | [4] 5.05% | [5] -2.9% | [6] -37.6%

Source: PubChem BioAssay (NCI)
